Test results taken from PubChem BioAssay AID1345085 (National Center for Advancing Translational Sciences (NCATS), 2018).
Results filed as inconclusive are left out. Unmarked numbers belong to inactive results. Activity calls are given as the source filed them. The call rests on the fitted dose curve; in most records, active means well fitted cell-killing curve with a large enough effect; inconclusive means small, poorly fitted or top-dose-only effect, or effect the other way; inactive means no such curve, though single readings can be large or run the other way.

Tested on: CASKI
Assay: Confirmatory qHTS for gynecologic anti-cancer compounds from libraries of approved drugs and bioactive compounds; further: nearly all actives have a fitted effect of over 55% in size
Settings: gynecologic cancer cell panel viability, ATPlite luminescence, 48 h; series mostly up to 57.6 µM
How it was run: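 Seeding 1,000 cells per well preceded overnight (16 h) attachment, after which 48 h drug treatment across 57.5 uM–0.977 nM (11 points) was applied. Remaining cellular ATP, detected by ATPlite luminescence, defined IC50.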
On the % scale 0 is the no-effect control and ±100 the full control effect; potency means the concentration at half of the fitted maximal effect.

SMILES	Potency	activity change, negative = viability loss
COc1cc2c(Oc3ccc(-c4cnc(Nc5ccc(F)cc5)n(C)c4=O)cc3F)ccnc2cc1OCCCN1CCOCC1	inactive	
CN1C2CCC1CC(OC(=O)[C@H](CO)c1ccccc1)C2 (some centres not stated)	inactive	
CCN1CCN(Cc2ccc(-c3cc4c(NC(C)c5ccccc5)ncnc4[nH]3)cc2)CC1 (configuration not stated)	19.3 µM (active)	
CC(Oc1ccc2[nH]nc(/C=C/c3cnn(CCO)c3)c2c1)c1c(Cl)cncc1Cl (configuration not stated)	5.44 µM (active)	
Nc1nc(Cl)nc2c1ncn2C1OC(CO)C(O)C1F (configuration not stated)	1.22 µM (active)	
COc1cc(-c2nn(C3CCC(N4CCN(C(C)=O)CC4)CC3)c3ncnc(N)c23)ccc1NC(=O)c1cc2ccccc2n1C (configuration not stated)	inactive	
CN(C)C1CCN(C(=O)c2ccc(NC(=O)Nc3nc(N4CCOCC4)nc(N4CCOCC4)n3)cc2)CC1	0.273 µM (active)	
Nc1ccccc1NC(=O)c1ccc(CNc2nccc(-c3cccnc3)n2)cc1	8.63 µM (active)	
CNC(=O)CN1CCC(Oc2cc3c(Nc4cccc(Cl)c4F)ncnc3cc2OC)CC1	10.9 µM (active)	
COc1cc(F)c(F)c(Nc2ccc(I)cc2F)c1NS(=O)(=O)C1(CC(O)CO)CC1 (configuration not stated)	inactive	
C[C@]12CCC(=O)C=C1CC[C@@H]1[C@@H]2[C@@H](O)C[C@@]2(C)[C@H]1CC[C@]2(O)C(=O)CO	inactive	
Cc1cnc(Nc2ccc(CN3CCOCC3)cc2)nc1Nc1cccc(S(=O)(=O)NC(C)(C)C)c1	4.85 µM (active)	
Oc1cn2c(n1)Nc1ccc(Cl)c(Cl)c1C2	inactive	
CC(C)n1nc(-c2cc3cc(O)ccc3[nH]2)c2c(N)ncnc21	8.63 µM (active)	
CN1CCCC(n2nc(Cc3ccc(Cl)cc3)c3ccccc3c2=O)CC1 (configuration not stated)	inactive	
NC(=O)c1cnc(-c2ccc(C3(N)CCC3)cc2)c(-c2ccccc2)c1	21.7 µM (active)	

SMILES	Potency	activity change, negative = viability loss
Cc1cc(Nc2cc(N3CCN(C)CC3)nc(/C=C/c3ccccc3)n2)n[nH]1	19.3 µM (active)	
CC(C)(C)C(=O)OCOP(=O)(COCCn1cnc2c(N)ncnc21)OCOC(=O)C(C)(C)C	inactive	
NS(=O)(=O)c1ccc(Nc2nc(OCC3CCCCC3)c3[nH]cnc3n2)cc1	inactive	
Cc1ccc(C(=O)N(CCCN)C(c2nc3cc(Cl)ccc3c(=O)n2Cc2ccccc2)C(C)C)cc1 (configuration not stated)	27.3 µM (active)	
CN1CCN(CCOc2cc(OC3CCOCC3)c3c(Nc4c(Cl)ccc5c4OCO5)ncnc3c2)CC1	19.3 µM (active)	
CCN[C@H]1C[C@H](C)S(=O)(=O)c2sc(S(N)(=O)=O)cc21	inactive	
c1nc2nc(Nc3ccc(N4CCOCC4)cc3)nc(NC3CCCCC3)c2[nH]1	7.49 µM (active)	
CN(C)/N=N/c1nc[nH]c1C(N)=O	inactive	
O=c1cc(CN2CCOCC2)occ1OCCCCCSc1ccnc2cc(C(F)(F)F)ccc12	24.3 µM (active)	
CC[C@@]1(O)C(=O)OCc2c1cc1n(c2=O)Cc2cc3cc(O)ccc3nc2-1	0.243 µM (active)	
CNC1CCC(N(Cc2cccc(-c3ccncc3)c2)C(=O)c2sc3ccccc3c2Cl)CC1 (configuration not stated)	34.3 µM (active)	
CC[C@H](Nc1ncnc2nc[nH]c12)c1nc2cccc(F)c2c(=O)n1-c1ccccc1		-2.62% [at 10.7 µM]
Cc1ccc(C(=O)Nc2ccc(CN3CCN(C)CC3)c(C(F)(F)F)c2)cc1C#Cc1cnc2cccnn12	21.7 µM (active)	
NC(=O)Nc1cc(-c2cccc(F)c2)sc1C(=O)NC1CCCNC1 (configuration not stated)	2.17 µM (active)	
CC(=O)NCC(=O)N1C2CCC1c1cc(Nc3ncc(C(F)(F)F)c(NC4CCC4)n3)ccc12 (configuration not stated)	9.68 µM (active)	
Cn1cnc([N+](=O)[O-])c1Sc1ncnc2nc[nH]c12	6.85 µM (active)	
